Rows were chosen to be rich in hits. Some 0.28% of all compounds tested hit in one or more screens of this group.
hcGAS lum – Primary biochemical luminescence assay for human cyclic GMP-AMP synthase inhibitors | 0.081% of 290,000 active | Q8N884 | recombinant h-cGAS, ATP depletion, Kinase-Glo luminescence | AID 1259398, 2018 | inhibition, % at 12.5 µM;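 note: 0% = vehicle reaction and 100% = reaction without DNA for no activity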
Target sequence (Q8N884 whole entry, looked up): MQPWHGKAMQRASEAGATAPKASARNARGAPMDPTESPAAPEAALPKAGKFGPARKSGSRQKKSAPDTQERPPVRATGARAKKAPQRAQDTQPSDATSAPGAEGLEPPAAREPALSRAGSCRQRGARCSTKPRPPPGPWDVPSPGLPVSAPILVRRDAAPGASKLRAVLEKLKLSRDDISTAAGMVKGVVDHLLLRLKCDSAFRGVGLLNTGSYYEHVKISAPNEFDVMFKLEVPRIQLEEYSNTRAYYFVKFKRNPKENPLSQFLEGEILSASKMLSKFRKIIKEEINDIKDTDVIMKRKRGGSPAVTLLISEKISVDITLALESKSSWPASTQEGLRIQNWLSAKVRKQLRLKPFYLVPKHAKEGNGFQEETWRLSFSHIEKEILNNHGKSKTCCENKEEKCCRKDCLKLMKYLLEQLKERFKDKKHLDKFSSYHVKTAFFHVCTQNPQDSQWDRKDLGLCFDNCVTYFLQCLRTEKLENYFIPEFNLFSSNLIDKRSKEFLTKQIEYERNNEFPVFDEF
NPYLR7 agonist – agonists of mosquito NPYLR7 receptor, primary screen, cell-based, Aedes aegypti, calcium fluorescence, mosquito biting behavior | Aedes aegypti neuropeptide Y-like receptor 7 (NPYLR7) | HEK293T NPYLR7/Galpha15, GCaMP6s calcium fluorescence | activation, % at 10 µM | 0.15% of 270,000 active | AID 1259423, 2018; in the data active = activation above about 40%;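 note: 0% = vehicle and 100% = reference agonist at the receptor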
mcGAS inh – cyclic GMP-AMP synthase inhibitors, mouse, primary biochemical chemiluminescence; recombinant cGAS, Kinase-Glo ATP depletion luminescence; inhibition, % at 12.5 µM; 0.15% of 160,000 active; Q8C6L5;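 note: 0% = negative control wells and 100% = reference inhibitor with no enzyme activity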
Starred values were filed as active, the others as inactive; ! = a repeat was not active. Cut-off read from the data, not from the text of the source, unless noted: active = inhibition above about 40%; inactive = the rest.

How did COCCCNC(=O)C(NC(=O)c1ccccc1C)C1CCN(S(=O)(=O)c2ccc(Cl)cc2)CC1 (stereo unspecified) do in these assays?
hcGAS lum: -6; NPYLR7 agonist: 19; mcGAS inh: -6

What do the screens show for `O=C1CSC(=S)N1N=Cc1ccc(-c2nc3ccccc3s2)o1`?
hcGAS lum: -1; NPYLR7 agonist: 25

How did COc1cc(C=CC(=O)N2CCCC2c2ccc3c(c2)OCCO3)cc(OC)c1 (stereo unspecified) do in these assays?
hcGAS lum: 5; NPYLR7 agonist: 0; mcGAS inh: 1

How did O=C(NC(Cc1ccccc1)C(=O)Nc1nnc(-c2cccc(Cl)c2)s1)c1ccc(F)cc1 (stereo unspecified) do in these assays?
hcGAS lum: -5; NPYLR7 agonist: -4; mcGAS inh: -4

What do the screens show for `CC(C)c1cc(C(=O)N2CCc3nnc(CCc4ccccc4)n3CC2)no1`?
hcGAS lum: -5; NPYLR7 agonist: -6; mcGAS inh: -7

What do the screens show for `Nc1ncnc2c1ncn2C1O[C@H](CO)[C@@H](O)[C@@H]1O` (stereo partly specified)?
hcGAS lum: -9; NPYLR7 agonist: -4; mcGAS inh: -5

What do the screens show for `CSC(C)C(=O)Nc1ccc(I)cc1` (stereo unspecified)?
hcGAS lum: -4; NPYLR7 agonist: 8; mcGAS inh: -5

Results for COc1ccccc1-c1cc(C(=O)NCCN2CCCC2)n2nc(-c3ccc(Cl)cc3)cc2n1 ?
hcGAS lum: -4; NPYLR7 agonist: -9; mcGAS inh: 44*!

How did NCCNc1ccc2c3c(cccc13)C(=O)N(c1ccc(Cl)cc1)C2=O do in these assays?
hcGAS lum: 4; NPYLR7 agonist: 104*

Results for O=c1[nH]c2c(Br)c(Br)c(Br)cc2o1 ?
hcGAS lum: 35; NPYLR7 agonist: 12; mcGAS inh: 66*

Results for O=C(O[C@@H]1Cc2c(O)cc(O)cc2O[C@@H]1c1cc(O)c(O)c(O)c1)c1cc(O)c(O)c(O)c1 ?
hcGAS lum: 73*!; NPYLR7 agonist: -10

What do the screens show for `O=C(O)c1csc(CSc2nnc(Cc3ccccc3)n2-c2cccc(C(F)(F)F)c2)n1`?
hcGAS lum: 1; NPYLR7 agonist: 55*; mcGAS inh: 0

How did CC(=O)c1c(C)[nH]c(C(=O)Cn2cc(C(F)(F)F)cc(Cl)c2=O)c1C do in these assays?
hcGAS lum: 74*; NPYLR7 agonist: -2; mcGAS inh: -2

Results for CC(=O)Nc1c(-c2cc(C)cc(C)c2)nc2cc(C)ccn12 ?
hcGAS lum: 0; NPYLR7 agonist: -4; mcGAS inh: 1

What do the screens show for `COc1ccc(Nc2nnc(-c3cc4cc(Cl)ccc4oc3=O)s2)c(OC)c1`?
hcGAS lum: -4; NPYLR7 agonist: -10; mcGAS inh: -4

What do the screens show for `O=C(O)c1cccnc1S(=O)(=O)C(F)(F)F`?
hcGAS lum: -8; NPYLR7 agonist: 10

What do the screens show for `COC(=O)c1c(C)[nH]c(-c2csc(-c3cccs3)n2)c1C`?
hcGAS lum: 0; NPYLR7 agonist: 2

Results for CCOC(=O)c1c(-c2ccccc2)csc1N=Cc1nc(-c2ccccc2)oc1O ?
hcGAS lum: -6; NPYLR7 agonist: 97*; mcGAS inh: -8

How did O=c1c2ccc(-c3cccnc3)nc2[nH]n1-c1ccccc1 do in these assays?
hcGAS lum: -4; NPYLR7 agonist: -2

What do the screens show for `CC(C)Oc1c(-c2ccco2)c(=O)c1=O`?
hcGAS lum: 66*; NPYLR7 agonist: -6

What do the screens show for `CCc1cn[nH]c1C1CCN(c2nnnn2C(C)c2ccccc2)CC1` (stereo unspecified)?
hcGAS lum: -9; NPYLR7 agonist: 7

What do the screens show for `CCN1CCc2c(sc(NC(=O)c3ccco3)c2-c2nc3ccccc3s2)C1`?
hcGAS lum: 38; NPYLR7 agonist: 9; mcGAS inh: 39

What do the screens show for `Cc1ccc(N2NC(=O)/C(=C/c3cccc(OC(=O)c4cccs4)c3)C2=O)cc1Cl`?
hcGAS lum: 0; NPYLR7 agonist: 0; mcGAS inh: 53*

How did Clc1c(-c2nnco2)sc2ccccc12 do in these assays?
hcGAS lum: 1; NPYLR7 agonist: -2

What do the screens show for `Fc1cnccc1-c1nc(C2CCOC2)no1` (stereo unspecified)?
hcGAS lum: -8; NPYLR7 agonist: -4

What do the screens show for `O=C1c2cccc3c(NCC(O)CCl)ccc(c23)C(=O)N1c1ccccc1` (stereo unspecified)?
hcGAS lum: -5; NPYLR7 agonist: 94*!; mcGAS inh: -4

Results for O=[N+]([O-])c1cc(S(=O)(=O)C(F)(F)F)ccc1Sc1nnnn1-c1ccccc1 ?
hcGAS lum: -7; NPYLR7 agonist: 0; mcGAS inh: 12

How did COc1ccc(CCN(C)C(=O)CCCOc2ccccc2)cc1OC do in these assays?
hcGAS lum: -3; NPYLR7 agonist: -11

How did FC(F)(F)c1cccc(C2(c3nc(-c4ccccn4)no3)CCOCC2)c1 do in these assays?
hcGAS lum: -9; NPYLR7 agonist: 4

Results for CN(Cc1ccc(-c2ccc(Cl)cc2)o1)C(=O)CCl ?
hcGAS lum: -5; NPYLR7 agonist: 6; mcGAS inh: 50*

How did CCOC(=O)N1CCC(NC(=O)c2sc3nc4c(c(C(F)(F)F)c3c2N)CC(C)CC4)CC1 (stereo unspecified) do in these assays?
hcGAS lum: -6; NPYLR7 agonist: 62*; mcGAS inh: -4

What do the screens show for `Cc1csc(C(C#N)C(=O)c2cn(CC(=O)C(C)(C)C)nn2)n1` (stereo unspecified)?
hcGAS lum: 45*; NPYLR7 agonist: -1; mcGAS inh: -7

How did CCOC(=O)c1sc(NC(=O)CSc2nnc(C)s2)c(C(=O)OCC)c1C do in these assays?
hcGAS lum: -4; NPYLR7 agonist: -4; mcGAS inh: 61*

What do the screens show for `COc1cc(C)c(CN2CCN(Cc3nc4cc(Cl)ccc4c(=O)[nH]3)CC2)cc1OC`?
hcGAS lum: 0; NPYLR7 agonist: 5

What do the screens show for `COC1=C(OC)C(=O)c2ccccc2C1=O`?
hcGAS lum: -1; NPYLR7 agonist: -6; mcGAS inh: 12

Results for Cn1c(=O)[nH]c2nnc(-c3cccnc3)nc2c1=O ?
hcGAS lum: 41*; NPYLR7 agonist: -6; mcGAS inh: 58*

What do the screens show for `CC(N)C(=O)Nc1nnc(-c2ccccc2)s1` (stereo unspecified)?
hcGAS lum: -6; NPYLR7 agonist: -7; mcGAS inh: -5

What do the screens show for `O=C(c1ccccc1OCc1ccccc1)C1OC1c1ccc2c(c1)OCCO2` (stereo unspecified)?
hcGAS lum: -5; NPYLR7 agonist: -3; mcGAS inh: -5

Results for O=C1CCC2(CCN1)CCN(C(=O)CCc1cnc[nH]1)CC2 ?
hcGAS lum: -6; NPYLR7 agonist: 10

What do the screens show for `COc1ccc(NCc2ccc(OC)c(Br)c2)cn1`?
hcGAS lum: -13; NPYLR7 agonist: 86*; mcGAS inh: -9

What do the screens show for `COc1cc(C=C(C#N)S(=O)(=O)c2ccc(Cl)cc2)cc2c1OCCO2`?
hcGAS lum: -4; NPYLR7 agonist: 1

Results for CCn1c(C2CCCN(C(=O)CCc3nc4ccccc4[nH]3)C2)n[nH]c1=O (stereo unspecified) ?
hcGAS lum: -3; NPYLR7 agonist: 9; mcGAS inh: -16

Source: PubChem BioAssay
